The values that follow come from the supplement of paper PMC11417369.

Over roughly 25,000 sequences, “ln(normalized median fluorescence intensity)” has its median near 6.7; the highest 2% begin near 10. Shown is part of a subset that was picked to be rich in the highest values.

The subject of the assay is PfHDP1 homeodomain (GST-tagged). In words: gcPBM binding intensity (ln(normalized median fluorescence intensity)); higher = stronger DNA binding. In outline:
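DNA-binding domains from P. falciparum, fused to GST and produced in E. coli, were put on an Agilent 4 × 180k double-stranded probe array for 1 h in 1× PBS holding 1% milk, 0.2 mg/ml BSA, 0.5% salmon testes DNA and 0.03% Triton X-100. Probes were primer-extended, 36 bp long and drawn from intergenic genomic regions, with negative controls included. After Alexa488 anti-GST antibody detection and a 488 nm scan, binding intensity was set as the highest Masliner-normalised natural-log median intensity across replicate spots of either probe orientation.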
As to “TTATAATAATTTTATGCACACAGAAAAATACAAGGT [CACACA_site9169]”, the “gcPBM binding intensity (ln)” value is 10.2.

For “TACATATAATATATTGCACACGTCAGAATAATATAG [CACACA_site1744]”, the “gcPBM binding intensity (ln)” value was found to be 10.3.

For the sequence “CCCACAGACGGACACACACACACACCGACACATATA [CACACA_site4356]”, the “gcPBM binding intensity (ln)” value worked out at 7.01.

As to “AAAAACTTAATATTCACACATATATATATATATATA [CACACA_site5240]”, the “gcPBM binding intensity (ln)” value amounted to 9.48.

For the sequence “TAAATTTTAATATGCACACAAAATGTTATATTAAAA [CACACA_site4366]”, the “gcPBM binding intensity (ln)” value worked out at 9.86.

In the case of “ATGCTTTTGTCATGTGCACACACGTATATATTATAT [CACACA_site4163]”, the “gcPBM binding intensity (ln)” value stood at 11.

Take “TATATATATATATATGTGCACTGGACATATTTTTAT [GTGCAC_site9721]”: the “gcPBM binding intensity (ln)” value is 9.84.

Regarding “ATTTTTATATAATGAACACACATATTATATCATTTA [CACACA_site1572]”, the “gcPBM binding intensity (ln)” value stood at 6.51.

Consider “TATAAAAAAAAAAAAAGTACTAACTTAAAACAATTT [XGTACX_site7969]”, for which the “gcPBM binding intensity (ln)” value is 5.92.

Take “AAAATATATTCAACTTGTACATATATATATATATAT [XGTACX_site7629]”: the “gcPBM binding intensity (ln)” value is 9.4.

Consider TTTCAAATGGAATGTGTGCACATAAATGTAAATAAA, for which the “gcPBM binding intensity (ln)” value was found to be 10.8.

In the case of “TTATGAAAATATTTTTTTCGTTTGATGTATATGTTT [CACACA_negctrl_site1556]”, the “gcPBM binding intensity (ln)” value stood at 6.22.

Consider “AAAATTTAATATAATGCACACATAAAAAAAAATTCA [CACACA_site8640]”, for which the “gcPBM binding intensity (ln)” value turned out to be 9.79.

Consider “ATAAAAAAATTAAATACATGCACATATACACATACA [TGCATGCA_site129]”, for which the “gcPBM binding intensity (ln)” value was determined as 8.6.

Turning to “ATATAATATATATATTGTACATATATTTATAAGCAT [XGTACX_site3726]”, the “gcPBM binding intensity (ln)” value is 6.5.

With “CGTATGTGCGGACATGCATGCAATATACAAGAAAAA [TGCATGCA_site145]”, the “gcPBM binding intensity (ln)” value came to 7.01.

Consider “TGTTATTACTTTATATCATCTTAAAATAAGCATATT [CACACA_negctrl_site1501]”, for which the “gcPBM binding intensity (ln)” value was found to be 6.26.

On to “AAATTACTAATGTGCACACATACTAACGTTTAAATA [CACACA_site3572]”, for which the “gcPBM binding intensity (ln)” value was 11.3.

On to “ATATAAACACTGAATGCATGCACATATATATATATA [TGCATGCA_site940]”, for which the “gcPBM binding intensity (ln)” value amounted to 9.37.

On to “TATATTATATGTATTGCACACCTTCAACAACTACTT [CACACA_site8121]”, for which the “gcPBM binding intensity (ln)” value was 10.5.

Take “CATATATATTTTATATGTACATATATATTTTATATA [XGTACX_site8665]”: the “gcPBM binding intensity (ln)” value is 6.35.

As to “TATCCTTATATTTGCACACACACACTAGAAAATGAA [CACACA_site4714]”, the “gcPBM binding intensity (ln)” value amounted to 10.7.

As to “CTTAAATTTTTAAATACACACATACACCCATACACA [CACACA_site4461]”, the “gcPBM binding intensity (ln)” value was 7.25.

As for “CACACCATATAATATATATATATGTATATATTTATA [CACACA_negctrl_site397]”, the “gcPBM binding intensity (ln)” value was found to be 6.58.

As for “GAATAAATTAAAAATGCACACTTTGATGGGTACATT [CACACA_site5220]”, the “gcPBM binding intensity (ln)” value turned out to be 8.68.

As to “ATTATGTATATAAATTAACACACATATGTGGTTAAT [CACACA_site9028]”, the “gcPBM binding intensity (ln)” value was found to be 6.37.

As to “TATAATGTATGTAGTGCACACCTCTATAATATATTA [CACACA_site8560]”, the “gcPBM binding intensity (ln)” value amounted to 9.5.

As to TTACAATAAATTATAGTGCAATATTTTATTTAATAT, the “gcPBM binding intensity (ln)” value came to 10.6.

“TAAATATAAACACAAACACACACATATATATATATA [CACACA_site7978]”: the “gcPBM binding intensity (ln)” value worked out at 9.27.

Turning to “ATGTAGAAGTAATGCACACATATGTATATATATATA [CACACA_site2494]”, the “gcPBM binding intensity (ln)” value is 10.5.

For “TTAACCTTTTGATATTGTACCCATAATCTAATACAA [XGTACX_site769]”, the “gcPBM binding intensity (ln)” value worked out at 6.47.

Consider “GCACCAAAAAAAAGACGTACAGTTATATTAAAATAG [XGTACX_site8926]”, for which the “gcPBM binding intensity (ln)” value was 6.7.

For the sequence “ATGTAGAAGTAATGCACACATATGTATTTATATATA [CACACA_site5391]”, the “gcPBM binding intensity (ln)” value is 10.9.

For the sequence “TTATTTTAAATTAACACATGCATAATATATGTATAT [TGCATGCA_site597]”, the “gcPBM binding intensity (ln)” value worked out at 6.31.

For “ATTTTTGTAATTATTTGTACACATTTATTTATGTGT [XGTACX_site1864]”, the “gcPBM binding intensity (ln)” value was found to be 6.76.

For “TATTCTAATTTTTAAACACACAAATATAAATAAGTA [CACACA_site3149]”, the “gcPBM binding intensity (ln)” value came out at 6.35.

For the sequence “TATATTATTAATTAAGCACACATTATTTTTATAATA [CACACA_site3982]”, the “gcPBM binding intensity (ln)” value is 6.37.

Regarding “ATAAAAATCAAAAAAAATACATAATAGTAATAATAA [GTGCAC_negctrl_site481]”, the “gcPBM binding intensity (ln)” value stood at 6.42.

Consider TATATATATATATATGTGCACATTTATTGCCTTTGC, for which the “gcPBM binding intensity (ln)” value amounted to 10.6.

On to “GTGTATTTTGTGCGCACACACATGCAAAAAGAAATA [CACACA_site6660]”, for which the “gcPBM binding intensity (ln)” value stood at 9.54.

For the sequence “AAATAATATAAATACACACACACATATATAAATACA [CACACA_site4465]”, the “gcPBM binding intensity (ln)” value is 7.06.

Take “ATATTTTACATATTTGCACACATATATTTAAATACA [CACACA_site4628]”: the “gcPBM binding intensity (ln)” value turned out to be 10.3.

As to “ATATTTTTATGATGTATCCAAGAAATGGAACTATAT [CACACA_negctrl_site1268]”, the “gcPBM binding intensity (ln)” value was found to be 6.23.

For the sequence “AAAAGATATATTATATGTACTAATTATATGATAAAT [XGTACX_site4192]”, the “gcPBM binding intensity (ln)” value was found to be 6.32.

For “CATTTGCCCAGGCACACACACATAAAAAGAAAAATA [CACACA_site356]”, the “gcPBM binding intensity (ln)” value was determined as 6.34.

In the case of “TATAATCTAACATAATGTACATGTATATGCACTTTA [XGTACX_site369]”, the “gcPBM binding intensity (ln)” value was determined as 8.43.

Consider “TATTTTATATTTTATGCACACTTATAAGAAATATGT [CACACA_site5647]”, for which the “gcPBM binding intensity (ln)” value turned out to be 9.42.

Turning to “AAGATAAAATGATGCACACAAAAGGGTGTAATATAT [CACACA_site1706]”, the “gcPBM binding intensity (ln)” value turned out to be 8.59.

As for “CCTCATCCACTATGCACACAAAAAAGAAATACACTA [CACACA_site3422]”, the “gcPBM binding intensity (ln)” value was found to be 9.52.

Consider “GTATATATATATATATGCAAATGTATAAATCTACAT [CACACA_negctrl_site546]”, for which the “gcPBM binding intensity (ln)” value came out at 7.32.

Regarding “CATTTGCACCCGCACACACACATAAAAAGAAAAATA [CACACA_site4350]”, the “gcPBM binding intensity (ln)” value was determined as 10.7.

Consider “TTGTACAAAAATAATGCACACTATATCAAGTTTTTT [CACACA_site5898]”, for which the “gcPBM binding intensity (ln)” value worked out at 10.3.

Take “TTGTTTTCACCAAATACACACAAGCATACACCCCAT [CACACA_site2717]”: the “gcPBM binding intensity (ln)” value turned out to be 7.34.

For “GTATTATTATTATGCACACAAAAATATTTATACATA [CACACA_site3656]”, the “gcPBM binding intensity (ln)” value came to 10.9.

As for “CACTAATATATATACAGTACATAATAAAGTATATAA [XGTACX_site6875]”, the “gcPBM binding intensity (ln)” value came to 6.16.

On to “AATTTAATATAATGCACACATAAAACAAAAACAAAA [CACACA_site529]”, for which the “gcPBM binding intensity (ln)” value came to 10.5.

Turning to “ATTGTGCACTTATATGCACACATTTTAGTTTTTTTT [CACACA_site2028]”, the “gcPBM binding intensity (ln)” value was determined as 11.5.

As for “AAAATATAATATATTGCACACAAAAAGTGAATTATT [CACACA_site8489]”, the “gcPBM binding intensity (ln)” value was found to be 10.6.

On to “CTCATAGTTGGGTGCACACAAAAAATTAAAAAAATA [CACACA_site3032]”, for which the “gcPBM binding intensity (ln)” value is 10.3.
